An excerpt weighted towards active compounds, which were near 6.3% of everything screened.
MPTP inh: blocks calcium-induced mitochondrial swelling. isolated mouse mitochondria, Ca2+ swelling absorbance, 30 min. inhibition, % at 10 µM. hit rate 1.4% among 360,000. AID 602449;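 active means inhibition of 50% or more, scaled per plate between neutral and stimulator controls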
Mdm2-MdmX inh: human Mdm2/MdmX binding inhibition; O15151+Q00987; SaOS-2 split-luciferase Mdm2/MdmX complementation, luminescence; inhibition, % at 8 µM; hit rate 3% among 330,000;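 active means inhibition of at least 50% at 8 µM in the primary screen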
Target sequence (O15151 whole entry, looked up): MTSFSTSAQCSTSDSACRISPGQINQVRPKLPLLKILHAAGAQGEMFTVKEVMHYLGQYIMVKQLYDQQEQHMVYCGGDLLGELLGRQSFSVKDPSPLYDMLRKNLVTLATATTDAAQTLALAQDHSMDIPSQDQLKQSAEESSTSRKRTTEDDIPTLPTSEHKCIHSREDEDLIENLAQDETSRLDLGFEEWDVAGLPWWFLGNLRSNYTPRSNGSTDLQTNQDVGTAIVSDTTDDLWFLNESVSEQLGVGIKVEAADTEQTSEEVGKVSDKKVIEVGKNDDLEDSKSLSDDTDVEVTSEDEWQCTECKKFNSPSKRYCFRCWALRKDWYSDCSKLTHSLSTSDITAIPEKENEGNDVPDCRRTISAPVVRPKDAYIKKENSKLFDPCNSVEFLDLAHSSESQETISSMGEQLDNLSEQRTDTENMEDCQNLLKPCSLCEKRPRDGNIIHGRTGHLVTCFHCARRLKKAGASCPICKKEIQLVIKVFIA
Target sequence (Q00987 whole entry, looked up): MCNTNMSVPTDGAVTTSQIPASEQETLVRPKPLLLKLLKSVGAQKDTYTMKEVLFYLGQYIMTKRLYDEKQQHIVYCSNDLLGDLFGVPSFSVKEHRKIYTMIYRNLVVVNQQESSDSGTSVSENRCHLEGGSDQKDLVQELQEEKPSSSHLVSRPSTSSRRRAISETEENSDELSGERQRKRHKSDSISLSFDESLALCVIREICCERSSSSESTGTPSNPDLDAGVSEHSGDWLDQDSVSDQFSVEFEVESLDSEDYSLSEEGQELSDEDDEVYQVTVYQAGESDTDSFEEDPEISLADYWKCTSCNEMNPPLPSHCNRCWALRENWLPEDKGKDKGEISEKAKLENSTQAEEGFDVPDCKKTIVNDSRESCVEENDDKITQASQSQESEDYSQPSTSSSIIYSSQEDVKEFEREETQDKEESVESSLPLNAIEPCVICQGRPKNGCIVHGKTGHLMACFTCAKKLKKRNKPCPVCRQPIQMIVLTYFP
tim10-1 inh: growth inhibitors of tim10-1 mutant yeast; S. cerevisiae tim10-1 ts strain growth, BacTiter-Glo, 24 h; inhibition, % at 20 µM; hit rate 2.2% among 330,000;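 active means inhibition of at least 40%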;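 further: mutant grown at 25 °C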
tim23-1 inh: inhibits growth of tim23-1 mutant yeast; S. cerevisiae tim23-1 growth, BacTiter-Glo luminescence, 24 h; inhibition, % at 20 µM; hit rate 1.3% among 330,000; AID 463212;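 active means growth inhibition of the mutant yeast at or above 50%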;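 further: temperature-sensitive mutant grown at 25 °C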
TIM10 inh: TIM10 yeast growth inhibition | S. cerevisiae TIM10 strain growth, BacTiter-Glo luminescence, 24 h | inhibition, % at 10 µM | hit rate 1.4% among 330,000;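 active means inhibition of 40% or more at the single tested concentration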;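 further: wild-type TIM10 isogenic control strain grown at permissive 25 °C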
tim10-1 conf: confirmation of tim10-1 mutant yeast growth inhibitors; shares compounds with tim10-1 inh; S. cerevisiae tim10-1 ts strain growth, BacTiter-Glo, 24 h; inhibition, % at 20 µM; hit rate 56% among 7,400; AID 463213;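 active means inhibition of yeast growth at or above a set limit in either of two repeat tests at 20 µM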;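 further: tim10-1 mutant grown at permissive 25 °C to find synthetic lethal compounds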
TIM10 conf: confirmation of TIM10 yeast growth inhibitors. shares compounds with TIM10 inh. S. cerevisiae tim10 strain growth, BacTiter-Glo luminescence, 24 h. inhibition, % at 10 µM. hit rate 63% among 4,600;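 active means inhibition of yeast growth at or above a set limit in either of two replicates at 10 µM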; further: this counterscreen used the strain with wild-type TIM10
Large screens that a line does not name were inactive (follow-up assays come after a bar, where shown).

O=Cc1nccc2ccccc12	none (no result: Mdm2-MdmX inh, tim10-1 inh, tim23-1 inh, TIM10 inh)
Cc1cc(C)cc(NC(=O)c2ccc([N+](=O)[O-])o2)c1	tim10-1 inh 49.2, TIM10 inh 82.7 | tim10-1 conf 34.5 | TIM10 conf 81.8
CCOC(=O)C1CCN(C(=O)c2cc3cc4cc(OC)ccc4nc3o2)CC1	tim10-1 inh 47.6, TIM10 inh 52.6 | tim10-1 conf 51.0 | TIM10 conf inactive
CC(=O)OCc1cc(-c2nc3ccccc3[nH]c2=O)nn1-c1ccc(Cl)cc1	none
CCOC(=O)c1ccc(NC(=O)c2ccccc2)cc1	none
Cc1nn(C(C)(C)C)c(OC(=O)c2ccco2)c1Sc1ccccc1	tim10-1 inh 49.3, TIM10 inh 46.9 | tim10-1 conf 38.6 | TIM10 conf 46.1
Cc1ccc(C(=O)COC(=O)CNC(=O)Cc2ccccc2)cc1	none
CCc1cc(-c2n[nH]c(=S)n2Cc2ccccc2)cs1	tim10-1 inh 42.0, TIM10 inh 44.4 | tim10-1 conf inactive | TIM10 conf 41.3
Cc1ccc(S(=O)(=O)N[C@H](C(=O)NC2CCC(C)CC2)C(C)C)cc1 (stereo partly specified)	none
O=C(COC(=O)c1ccc([N+](=O)[O-])s1)NCCc1ccccc1	tim10-1 inh 50.4, TIM10 inh 46.3 | tim10-1 conf 47.0 | TIM10 conf 57.2
Cc1ccc(C(CC(=O)N2CCCC2)c2ccccc2)c(O)c1C (stereo unspecified)	tim10-1 inh 41.3, TIM10 inh 71.8 | tim10-1 conf inactive | TIM10 conf 32.9
Cc1onc(-c2ccccc2)c1C(=O)Nc1cccc(OC(C)C)c1	none
Cn1c(C(=O)N2CCN(c3ccc(Cl)cc3)CC2)cc2c(=O)[nH]c3ccccc3c21	none
Oc1ccccc1/C=N/Nc1cccc2cccnc12	tim10-1 inh 40.7, TIM10 inh 50.4 | tim10-1 conf 36.5 | TIM10 conf 34.9
Cc1ccc(C)c(-n2c(C)cc(/C=N/NC(=O)c3c(C)nc4cc(C)ccn34)c2C)c1	tim10-1 inh 53.4, TIM10 inh 41.8 | tim10-1 conf inactive | TIM10 conf inactive
COc1cc(NC(=O)c2ccc([N+](=O)[O-])o2)ccc1NC(=O)c1ccco1	tim10-1 inh 45.6, TIM10 inh 47.2 | tim10-1 conf 44.9 | TIM10 conf 59.9
Cc1cc(C(=O)Nc2ccc(S(=O)(=O)N3CCCC3)cc2)cs1	tim10-1 inh 43.8, TIM10 inh 55.8 | tim10-1 conf 40.1 | TIM10 conf 36.1
CCCCN1C(=O)C(CC(=O)NCc2cccc3ccccc23)CC(C(=O)N2CCCCCC2)=C1C (stereo unspecified)	none (no result: Mdm2-MdmX inh, tim10-1 inh, tim23-1 inh, TIM10 inh)
Cc1nnc(NS(=O)(=O)c2ccc(N=Nc3ccc(N)nc3N)cc2)s1	none (no result: Mdm2-MdmX inh, tim10-1 inh, tim23-1 inh, TIM10 inh)
O=C(c1ccc2[nH]c3c(c2c1)CCCC3)N1CCN(c2ccc(F)cc2)CC1	tim10-1 inh 41.5, TIM10 inh 41.9 | tim10-1 conf inactive | TIM10 conf inactive
O=C(Cc1cccs1)Nc1cccc(-c2nnc(-c3ccco3)o2)c1	none
O=C(Nc1ccccc1)C1Cc2c(-c3ccc(Cl)cc3)ccnc2O1 (stereo unspecified)	none (no result: Mdm2-MdmX inh, tim10-1 inh, tim23-1 inh, TIM10 inh)
O=C(CCCN1C(=O)/C(=C/c2ccccc2Cl)SC1=S)NCCCN1CCOCC1	tim10-1 inh 44.1, TIM10 inh 43.5 | tim10-1 conf 41.1 | TIM10 conf 46.2
Cc1ccc(/C(N)=N/OC(=O)c2ccc3c(c2)OCO3)cc1	tim10-1 inh 55.8, TIM10 inh 63.1 | tim10-1 conf 51.5 | TIM10 conf inactive
COC(=O)c1ccc(C2C(C#N)=C(N)Oc3cc(N)ccc32)cc1 (stereo unspecified)	none
CCOCCOC(=O)C(C)Oc1ccc(Oc2ncc(Cl)cc2Cl)cc1 (stereo unspecified)	none
CCOCCCNC(=O)/C(C#N)=C/c1ccc(-c2ccc(S(=O)(=O)N3CCOCC3)cc2)o1	none
CCc1c(C)nc2cc(-c3ccc(OC)c(OC)c3)nn2c1N1CCCC1	tim10-1 inh 41.3, TIM10 inh 41.6 | tim10-1 conf inactive | TIM10 conf inactive
CC(c1nnnn1C(C)(C)C)N(Cc1cccnc1)Cc1ccccc1Cl (stereo unspecified)	tim10-1 inh 50.1, TIM10 inh 42.0 | tim10-1 conf 33.8 | TIM10 conf 32.3
COC(=O)Nc1ccc(S(=O)(=O)N2CCC(Cc3ccccc3)CC2)cc1	tim10-1 inh 45.0, TIM10 inh 44.5 | tim10-1 conf 39.8 | TIM10 conf inactive
CCOC(=O)C1CCCN(C(=O)c2ccc(CS(=O)(=O)c3ccc(C)cc3)o2)C1 (stereo unspecified)	none
Cc1ccccc1NC(NC(=O)c1cccs1)C(Cl)(Cl)Cl (stereo unspecified)	tim10-1 inh 42.5, TIM10 inh 47.2 | tim10-1 conf 48.9 | TIM10 conf 51.4
CC1CCN(C(=O)/C(=C/c2ccccc2Cl)c2ccccc2)CC1	tim10-1 inh 41.5, TIM10 inh 41.5 | tim10-1 conf inactive | TIM10 conf inactive
COc1ccc(/C=C/C(=O)c2ccc3c(c2)OCCO3)cc1[N+](=O)[O-]	tim10-1 inh 43.1, TIM10 inh 43.5 | tim10-1 conf inactive | TIM10 conf 40.2
CCOC(=O)/C(C#N)=N/Nc1ccccc1C(=O)O	none
Cc1ccc(C)n1N1C(=O)/C(=C\c2ccc(Cl)cc2)SC1=S	tim10-1 inh 69.2, TIM10 inh 63.2 | tim10-1 conf 61.0 | TIM10 conf 63.5
CN(Cc1cnn(-c2ccccc2)c1)C(=O)c1cccc(S(=O)(=O)N(C)c2ccccc2)c1	none (no result: Mdm2-MdmX inh, tim10-1 inh, tim23-1 inh, TIM10 inh)
COc1ccc(CN(C(=O)CSc2nnc(-c3ccc(F)cc3)o2)c2ccc(F)cc2)cc1	none
O=C(Oc1cccnc1)c1ccccc1[N+](=O)[O-]	tim10-1 inh 52.3, TIM10 inh 50.1 | tim10-1 conf 32.6 | TIM10 conf 32.7
CC(=O)c1cccc(NC(=O)C2C(c3ccccc3)C2(Cl)Cl)c1 (stereo unspecified)	tim10-1 inh 44.5, TIM10 inh 41.5 | tim10-1 conf inactive | TIM10 conf inactive
Cc1cccc(C)c1N1C(=O)c2ccccc2NC(=O)C1C(=O)NCCc1ccccc1F (stereo unspecified)	none (no result: Mdm2-MdmX inh, tim10-1 inh, tim23-1 inh, TIM10 inh)
CCC(=O)N(C)C[C@@H]1Oc2ncc(Br)cc2C(=O)N([C@H](C)CO)C[C@H]1C	none (no result: Mdm2-MdmX inh, tim10-1 inh, tim23-1 inh, TIM10 inh)
CCCc1cc(NCC2CCCO2)n2c(nc3ccccc32)c1C#N (stereo unspecified)	tim10-1 inh 40.8, TIM10 inh 40.9 | tim10-1 conf 37.0 | TIM10 conf inactive
COC(=O)C1=C(C)NC(C)=C(C(=O)OC)C1c1ccc(-c2cc(Cl)ccc2Cl)o1	none
COc1ccc(OCCN2C(=O)c3ccccc3C2=O)cc1	none
COc1ccc(C(=O)c2sc(Nc3cccc(OC)c3)c(C(=O)Nc3cccc(C)c3C)c2N)cc1	none
CC(=NCc1ccccc1)c1ccc(O)cc1O	none (no result: Mdm2-MdmX inh, tim10-1 inh, tim23-1 inh, TIM10 inh)
